# High-throughput results: PubChem BioAssay, several laboratories
# MBD2 inh: inhibitors of human MBD2 binding to methylated oligonucleotide. Q9UBB5. TR-FRET. inhibition, % at 4.4 µM. 0.31% of 370,000 active. AID 686964; in the data active means inhibition above about 13%
# Neddyl block: cullin neddylation inhibition. P61081+Q13564. TR-FRET cullin neddylation, biochemical. calls only at 25 µM. 0.58% of 360,000 active. AID 651699; in the data active means inhibition above about 36%
# UHRF1 MBD2 ctr: UHRF1 methyl-DNA binding inhibition; UHRF1 binding to methylated oligo, TR-FRET; inhibition, % at 4.4 µM; 0.75% of 370,000 active; AID 687016; in the data active means inhibition above about 21%;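 further: UHRF1 SRA domain binding a hemimethylated CpG hairpin DNA probe; 0% = median of test compound wells and 100% = reference inhibitor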
# Target sequence (Q96T88 whole entry, looked up, the tested form may be a part): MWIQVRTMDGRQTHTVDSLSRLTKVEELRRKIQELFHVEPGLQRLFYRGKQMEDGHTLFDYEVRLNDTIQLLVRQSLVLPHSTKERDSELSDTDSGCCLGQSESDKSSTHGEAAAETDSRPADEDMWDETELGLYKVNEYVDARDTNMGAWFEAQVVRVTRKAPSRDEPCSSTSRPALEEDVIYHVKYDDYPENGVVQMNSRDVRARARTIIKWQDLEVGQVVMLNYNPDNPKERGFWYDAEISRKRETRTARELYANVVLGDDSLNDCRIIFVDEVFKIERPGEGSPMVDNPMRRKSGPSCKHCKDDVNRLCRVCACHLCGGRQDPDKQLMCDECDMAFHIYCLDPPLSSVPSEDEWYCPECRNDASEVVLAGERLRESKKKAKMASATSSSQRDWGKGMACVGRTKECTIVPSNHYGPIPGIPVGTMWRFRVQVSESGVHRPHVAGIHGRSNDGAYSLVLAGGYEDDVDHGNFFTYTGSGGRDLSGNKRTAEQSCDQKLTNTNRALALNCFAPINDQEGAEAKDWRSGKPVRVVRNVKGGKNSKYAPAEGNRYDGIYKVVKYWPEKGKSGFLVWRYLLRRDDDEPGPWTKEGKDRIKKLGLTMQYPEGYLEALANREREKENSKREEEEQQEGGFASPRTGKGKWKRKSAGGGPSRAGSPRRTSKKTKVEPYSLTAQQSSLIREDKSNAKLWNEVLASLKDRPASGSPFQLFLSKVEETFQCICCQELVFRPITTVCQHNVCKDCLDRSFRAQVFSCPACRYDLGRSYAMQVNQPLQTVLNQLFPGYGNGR
# UBC13 polyUb: inhibitors of human UBC13 polyubiquitin chain formation; TR-FRET; inhibition, % at 20 µM; 0.47% of 330,000 active; AID 485273; in the data active means inhibition above about 45%, passing the limit was not always enough
# Neddyl conf: cullin neddylation inhibition, confirmation. shares compounds with Neddyl block. TR-FRET cullin neddylation biochemical assay. calls only at 25 µM. 13% of 1,800 active; in the data active means inhibition above about 40%;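 further: neddylation substrate is the cullin 1 ring ligase complex with SKP2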
# * hit, by the source's call; i = inactive; ? = inconclusive; . = not tested or not shown; + = active, no number. This is a sample that favours compounds with a hit; in the whole collection about 1.8% have one here.
SMILES,MBD2 inh,Neddyl block,UHRF1 MBD2 ctr,UBC13 polyUb,Neddyl conf
N#Cc1cccnc1N1CCN(C(=O)COCC(=O)O)CC1,4,+,-1,6,+
O=C1CCC(OCc2ccccc2)CCN1CC[C@@H](Sc1ccccc1)c1ccccc1 (some centres undefined),7,i,-2,.,.
COc1cccc(/C=C/C(=O)OCC(=O)c2ccc[nH]2)c1,-2,+,-1,.,i
O=C(Cc1cccs1)N(Cc1ccco1)C1(C(=O)NC2CCCCC2)CCCCC1,-6,i,-2,-1,.
COc1cccc(/C=C/C(=O)c2ccc3c(c2)OCCO3)c1OC,-1,i,-3,-6,.
CCOC(=O)c1[nH]c2c(c1-c1ccc(OC)cc1)C(=O)CC(c1ccc(OC)c(OC)c1)C2 (centres undefined),7,i,-2,7,.
CCOc1nc(C)ccc1-c1noc(CC)n1,-5,i,-2,2,.
COc1cccc(/C=C/C(=O)N2CCN(S(=O)(=O)c3ccccc3)CC2)c1,-2,+,1,.,i
CCOC(=O)c1[nH]c2c(c1C)C(=O)CC(c1ccco1)C2 (centres undefined),4,i,18,-19,.
CCC(CC)NC(=O)Cn1c(C(C)NC(C)=O)nc2ccccc21 (centres undefined),4,i,1,-11,.
Cc1ccc(C)c(S(=O)(=O)C(C#N)c2nc3ccccc3nc2N2CC(C)OC(C)C2)c1 (centres undefined),-2,+,-4,-2,i
COc1ccc(C(C(=O)NCC2CCCO2)N(C(=O)c2snc(C(N)=O)c2N)c2ccccc2)cc1OC (centres undefined),0,+,0,18,+
COc1ccccc1C=NNC(=O)C(=O)NN=Cc1ccccc1OC,3,+,0,.,i
CSc1ncccc1C(=O)OCC(=O)NCCCc1ccccc1,4,i,4,8,.
Cc1ccc(S(=O)(=O)CCC(=O)NNC(=O)CN(C)S(=O)(=O)c2ccc(C)cc2)cc1,6,i,2,5,.
COc1ccc(-c2nnc3ccc(SCC(=O)NCC4CCCO4)nn23)cc1 (centres undefined),.,i,.,8,.
O=C(O)CCn1c(CO)nc2ccccc21,-6,i,-1,-1,.
COc1ccc(-c2cc(C(F)(F)F)n3nc(C(=O)N4CCCCC4)cc3n2)cc1OC,-1,+,1,3,i
Cc1cc(C)cc(N2C(=O)CN(Cc3sccc3C)C2=S)c1,-5,i,-3,8,.
S=C(Nc1ccc2nc(-c3ccccn3)c(-c3ccccn3)nc2c1)N1CCOCC1,-1,+,10,-50,i
O=C(N/N=C1\CCCc2ccccc21)c1ccccc1Cl,1,i,3,2,.
COc1ccc(CC(=O)NCC2(N3CCCCC3)CCCCC2)cc1,10,i,7,-1,.
CN(C)C(/C=C/Nc1ccc(O)cc1)=C(C#N)C#N,4,i,-4,2,.
CSc1ccc(-c2sc(Nc3cccc4ccccc34)n[n+]2-c2ccccc2)cc1,4,i,6,-53,.
O=C(c1cccc(S(=O)(=O)Nc2ccccc2Cl)c1)N1CCN(c2ccccc2O)CC1,3,i,21*,12,.
SMILES,MBD2 inh,Neddyl block,UHRF1 MBD2 ctr,UBC13 polyUb,Neddyl conf
C=CCC(O)(CC=C)CNC(=O)C1CCC(=O)N(CCCc2ccccc2)C1 (centres undefined),1,i,1,1,.
O=C(CCc1nnc2ccc(N3CCCCC3)nn12)NCc1ccco1,3,i,25*,1,.
O=C(O)c1ccc(NC(=O)c2cccc(C(=O)Nc3ccc(C(=O)O)cc3)n2)cc1,5,i,2,3,.
COCCCNC(=O)/C(C#N)=C/c1c(N2CCN(c3ccc(OC)cc3)CC2)nc2c(C)cccn2c1=O,-4,+,-5,9,i
Cc1ccc(N(C(=O)CCC(=O)Nc2cc(C)on2)C(C(=O)NC2CCCC2)c2cccs2)cc1 (centres undefined),-7,i,-2,-3,.
CN(C)c1cccc(CNC(=O)c2csc([C@@H]3O[C@H](CO)[C@H](O)[C@H](O)[C@H]3O)n2)c1,-2,i,-3,.,.
CCNC(=O)COC(=O)c1ccc(-c2nc3ccccc3s2)s1,1,+,1,14,i
OCC[C@@H]1C[C@H](O)[C@@H](O)[C@@]2(OCc3cc(C(F)(F)F)ccc32)O1,5,i,22*,.,.
COc1ccccc1NC(=O)NNC(=O)c1ccc2ccccc2c1O,2,+,1,8,i
CCc1nc(Sc2nnnn2-c2ccccc2)c2c3c(sc2n1)CCCC3,2,i,42*,4,.
CN1C=CC2=C(C#N)C(N)C(C#N)(C#N)C(c3ccccc3)C2C1 (centres undefined),-8,+,-7,-34,i
O=C(c1cc2nc(-c3ccccc3)cc(C(F)(F)F)n2n1)N1CCCC1,-2,+,13,.,i
Cc1ccc(C)c(NS(=O)(=O)c2cc(C(=O)N3CCCC3)ccc2Cl)c1,0,i,3,3,.
O=c1c(/C=C(\O)c2ccc(F)cc2)nc2ccccc2n1-c1ccccc1,0,i,0,-24,.
COc1cccc(N(C(=O)c2snc(C(N)=O)c2N)C(C(=O)NCC2CCCO2)c2ccc(C)o2)c1 (centres undefined),-1,i,0,34,.
CCOC(=O)Cn1nc(/C=C/c2ccccc2)ccc1=O,-6,+,-2,3,+
CN(C)c1oc(-c2ccccc2Cl)nc1C#N,2,+,-2,2,i
Clc1ccc(/C=C/c2nc(Cl)c(-c3ccc(Cl)cc3)c(Cl)n2)cc1,1,+,1,0,i
Cc1cccn2c(/C=N/OCc3cccc(F)c3)c(-c3ccc(Cl)cc3)nc12,8,+,23*,-5,i
CC(OC(=O)c1n[nH]c2ccccc12)C(=O)NC1CCCCC1C (centres undefined),5,i,-1,-11,.
COc1ccc2cc(C(=O)C3CCCN(C(=O)/C=C/c4ccccn4)C3)ccc2c1 (centres undefined),5,+,1,6,i
CCOc1ccc(S(=O)(=O)Nc2ccccc2C(=O)NCc2ccco2)cc1,5,+,1,9,i
COc1ccc(CCNCC(O)COc2ccc(Cl)cc2)cc1OC (centres undefined),0,i,0,?,.
COCc1cc(C)nc2sc(C(=O)Nc3ccc(OC)cc3)c(N)c12,-1,+,0,-7,+
CN1CCN(C(=O)c2cnn3c(C(F)(F)F)cc(-c4ccc5c(c4)OCO5)nc23)CC1,-4,i,6,-3,.
Cc1ccc(S(=O)(=O)N(C)CCCC(=O)NCc2ccc3c(c2)OCO3)cc1,6,i,3,-8,.
O=c1[nH]c2ccccc2c2cn(-c3ccccc3)nc12,-1,+,-3,6,i
O=S(=O)(c1ccc2nc(Nc3ccccc3)ccc2c1)N1CCCCC1,11,i,23*,-6,.
NC(=O)N/N=C\c1cc(Br)ccc1O,-8,+,-5,2,i
O/N=C/c1cccc[n+]1CCCCCC[n+]1ccccc1/C=N/O,-2,i,3,-1,.
